From PubChem BioAssay (NCI) come the findings set out here.

Compounds without any hit were thinned out: in the full panel of roughly 83,000, 20% have a hit.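 In brief: 96-well plates, 48 h treatment, single concentration, percent growth endpoint.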 Unmarked numbers belong to inactive results. The source made the active and inactive calls. The calls were made as follows: active = growth percent below 10; inactive = the rest.

In the experiment the test system is RPMI-8226 leukemia. The experiment can be described thus: NCI-60 one-dose screen, 48 h (100 = growth as untreated, 0 = no growth, -100 = all killed). Conditions: 10 µM unless noted.
Take `CC(=O)OC[C@]12CC[C@@H]([C@@H](C)c3nnc(-c4ccncc4)o3)[C@@H]1[C@H]1CC[C@@H]3[C@@]4(C)CC[C@H](OC(C)=O)C(C)(C)[C@@H]4CC[C@@]3(C)[C@]1(C)CC2`: the growth is 47.4%. As to `CCN(CC)c1ccc(/C=N/NC(=O)Cc2ccc(Nc3ccnc(C(F)(F)F)c3)cc2)c(O)c1`, the growth was 25.8%.

Turning to `Cc1cc2c(cc1C)N(C(=O)CCl)CC(=O)N2`, the growth was 37.5%. For `C#CC#CC#CC#CC#CC#CC#CC#CC[C@@H]1OC[C@@H](COC(=O)O[C@@H](C(=O)O[C@H]2C[C@@]3(O)[C@@H](OC(=O)c4ccccc4)[C@@H]4[C@]5(OC(C)=O)CO[C@@H]5C[C@H](O)[C@@]4(C)C(=O)[C@H](OC(C)=O)C(=C2C)C3(C)C)[C@@H](NC(=O)c2ccccc2)c2ccccc2)O1` the value was 5.29% (active); for `CCN1C(=O)N(CC)C2C1NN=c1s/c(=C\c3cnc(C)n3C)c(=O)n12` (stereo not given), 20.1%. For `C/C=C(\C)C(=O)N[C@H]1C(O)C[C@]2(C)C3CC[C@@]4(C)C(CC[C@@H]4C(C)N(C)C)C3CCC2C1O` (stereo not given in full) the value was -12.3% (active); for `C#Cc1cccc(Nc2nc(C)nc3cc(NC(=O)CCl)ccc23)c1`, -47.5% (active).

With `CSc1nn2c(-c3ccc4ccccc4c3)ccnc2c1C#N`, the growth is 24.1%. Regarding `CCN(CC)CCCOc1ccc2ncnc(Nc3ccc(Oc4cccc(C(F)(F)F)c4)c(Cl)c3)c2c1`, the growth was -29.8% (active). For `CCOC(=O)c1c(C)c2c(n1Cc1ccccc1)CSCC2=O` the value was -5.25% [100 µM] (active).
